High-throughput results deposited in PubChem by several laboratories.
Only some compounds are listed: those with a hit (about 1.2% of all), similar ones and a draw of the others.
LRH-1 inv ag = suppresses constitutive activity of human LRH-1. O00482. HEK293T StAR-luciferase reporter, LRH-1 transfected, 24 h. inhibition, % at 3.6 µM. 360,000 tested, 0.13% active;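 active = inhibition above the mean inhibition of all tested compounds plus 3 SD, cut at about 73% in these data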;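 note: 0% = DMSO wells and 100% = reporter-only cells lacking LRH-1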
NR2F2 inh = NR2F2 (human) inhibition, primary screen. HEK293T NGFI-A luciferase reporter, luminescence. inhibition, % at 8.6 µM. 370,000 tested, 0.7% active. AID 686940;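 active = inhibition above a per-plate cutoff, mean inhibition of test wells between control levels plus 3 SD, cut at about 38% in these data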;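 note: cells cotransfected with COUP-TFII expression vector driving the NGFI-A reporter; 0% = median of COUP-TF2 test wells and 100% = reporter-only cells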
NCOA2 inhibitor = inhibits human steroid receptor coactivator 2 | HEK293 GAL4-SRC2 luciferase reporter, luminescence | inhibition, % at 9 µM | 370,000 tested, 0.17% active | AID 651957;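 active = inhibition above the mean inhibition of all tested compounds plus 3 SD, set per campaign, cut at about 52% in these data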;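 note: 0% = DMSO treated cells and 100% = cells given Gossypol at 36 µM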
SRC1 inh = human NCOA1 inhibition; HEK293 GAL4-SRC1 luciferase reporter, luminescence; inhibition, % at 3.6 µM; 360,000 tested, 0.12% active; Q15788; AID 588354;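 active = inhibition above the campaign mean plus 3 SD, with each screening campaign given its own cutoff, cut at about 60% in these data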;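 note: 0% = DMSO treated cells and 100% = gossypol at 36 µM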
Efflux pump mplx = blocks antifungal efflux pumps in multiplex yeast assay; S. cerevisiae Candida pump triplex, Nile Red efflux; inhibition, % at 10 µM; 330,000 tested, 0.44% active;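 active = plate passing quality check with inhibition over a set limit, or well fluorescence over plate mean plus 4 SD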;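 note: Nile Red retained in pooled yeast measured as flow cytometry median fluorescence; 0% = buffer negative control and 100% = Enniatin B positive control; higher means more Nile Red kept so more efflux inhibition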
SRC3 inh = human NCOA3 inhibition; HEK293 GAL4-SRC3 luciferase reporter, luminescence; inhibition, % at 3.6 µM; 360,000 tested, 0.17% active; AID 588352;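 active = inhibition above a per-campaign cutoff, the mean of all compounds plus 3 SD, cut at about 60% in these data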;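 note: 0% = DMSO-treated cells and 100% = gossypol-treated cells at 36 µM; higher means less SRC3-driven luciferase light from the GAL4 reporter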
Yeast cmpd fluor = flagged as fluorescent in efflux inhibitor counter-screen; shares compounds with Efflux pump mplx; S. cerevisiae AD/pABC3, compound fluorescence, flow cytometry; fluorescence ratio to DMSO, % at 10 µM; 1,700 tested, 4% active; AID 588517;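 active = fluorescence ratio to DMSO above its plate's cutoff, the plate mean ratio plus 5 SD, cut at about 210% in these data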;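 note: unstained yeast with no Nile Red so the signal is compound autofluorescence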
CaMdr1 efflux inh = inhibitors of Candida albicans Mdr1 efflux pump | shares compounds with Efflux pump mplx | S. cerevisiae AD/CaMDR1, Nile Red efflux, flow cytometry | inhibition, % at 10 µM | 1,700 tested, 1% active; in the data active = inhibition above about 26%;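 note: 0% = DMSO vehicle and 100% = reference inhibitor; higher means more Nile Red retained so more efflux inhibition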
CaCdr2 efflux inh = Candida Cdr2 efflux pump inhibition; shares compounds with Efflux pump mplx; S. cerevisiae AD/CaCDR2, Nile Red retention, flow cytometry; Nile Red retention ratio vs DMSO, % at 10 µM; 1,700 tested, 4% active; AID 588520; in the data active = Nile Red retention ratio vs DMSO above about 190%;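 note: higher ratio means more blocking of Cdr2 efflux of the dye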
CaCdr1 efflux inh = inhibitors of Candida albicans Cdr1 efflux pump; shares compounds with Efflux pump mplx; inhibition, % at 10 µM; AID 588522; S. cerevisiae AD/CaCDR1, Nile Red efflux, flow cytometry; 1,700 tested, 1% active;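 active = inhibition above the screen-wide mean plus twice its standard deviation, cut at about 32% in these data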
Active calls of the source: *; . = no result given.

SMILES	LRH-1 inv ag	NR2F2 inh	NCOA2 inhibitor	SRC1 inh	Efflux pump mplx	SRC3 inh	Yeast cmpd fluor	CaMdr1 efflux inh	CaCdr2 efflux inh	CaCdr1 efflux inh
COc1ccc(-c2nc(NC(=O)c3nc4nccc(C)n4n3)sc2C)cc1	7	2	-7	-12	1.0*	-20	95	0	116	0
CCCCC1(C(=O)OCC)CC(CSC(=N)N)OC1=O (centres undefined)	-10	36	21	-2	0.6*	-8	92	0	104	0
O=C1C(Cl)=C(NCCc2ccccc2)C(=O)c2ccccc21	-1	0	-45	-28	.	-67	.	.	.	.
CCc1cccc(C)c1NC(=S)NCc1ccc2[nH]c(C)cc2c1	-2	4	12	12	0	-11	.	.	.	.
CCCCSC1=N/C(=C/c2ccsc2)C(=O)N1c1ccccc1	15	15	-25	2	5.8*	0	105	0	93	0
C=C(C)CSc1nnc(CCCCCNC(=O)OC(C)(C)C)o1	-3	-8	-12	1	1.0*	-5	106	0	98	0
COc1ccc(CC(=O)O/N=C(\N)Cc2ccc(OC)cc2)cc1	-7	-25	7	9	0	-8	.	.	.	.
Cc1ccc(NC(=S)NN(C)c2nc(C)cnc2C)cc1	4	8	11	-5	9.6*	14	89	0	108	0
COC(=O)C(NC(=O)CN1C(=O)c2ccccc2C1=O)c1ccc(O)c(OC)c1 (centres undefined)	21	-9	12	0	0	7	.	.	.	.
COC(=O)c1ccc(C(=O)N2CCCC(Nc3ccc(C(C)C)cc3)C2)cc1 (centres undefined)	-24	0	2	-2	0	-18	.	.	.	.
CC(=O)NCCOc1nc(N(C)C)nc(N2CCOCC2)n1	10	-9	4	-3	0.5*	-4	95	0	112	0
COc1cccc(CNc2nc3cc(-c4ccc(OC)c(OC)c4)sc3c(=O)n2C)c1	12	-7	-16	4	.	2	.	.	.	.
CCn1c(SCC(=O)c2ccc(C)cc2)nnc1-c1ccncc1	-35	-10	-12	6	8.2*	25	114	0	114	0
N#CC1=C(N)C(C#N)(C#N)C(c2cccnc2)C2CCCC=C12 (centres undefined)	.	.	.	.	0	.	.	.	.	.
CC1=C(C(=O)N2CCN(c3cc(C)ccc3C)CC2)C2(CCCCC2)OC1=O	13	-14	-22	-40	0	13	.	.	.	.
COc1ccc(/C(N)=N/OC(=O)Oc2ccccc2)cc1OC	17	-6	12	11	5.8*	-6	101	0	96	0
CCCCCCCC/C=C\CCCCCCCC(=O)NCCO	19	13	12	3	0	23	.	.	.	.
COc1ccccc1-c1nc(C#N)c(N2CCN(c3cccc(Cl)c3)CC2)o1	-2	.	.	-3	0	-5	.	.	.	.
Cc1ccccc1CC1(CO)CCCN(Cc2ccccc2Cl)C1 (centres undefined)	-7	-18	22	-1	0	13	.	.	.	.
CC(C)NC(=O)C(c1ccc(F)cc1)N(C(=O)CCC(=O)Nc1ccccn1)C1CCCC1 (centres undefined)	2	-5	-16	-14	0	7	.	.	.	.
O=C(/C=C/c1ccc([N+](=O)[O-])cc1)NCCN1C(=O)S/C(=C\c2ccc(F)cc2)C1=O	15	13	12	-8	0	-14	.	.	.	.
COc1ccc(Cn2c(O)c(C=Nc3ccccc3C(=O)O)c3ccccc3c2=O)cc1	-9	-4	-3	-4	0	18	.	.	.	.
COC(=O)[C@H](Cc1ccccc1)NC(=O)c1cc(COc2c(F)cccc2F)on1	-27	-36	-27	-29	0	-29	92	0	106	0
